From PubChem
A selection: hits, their analogues and other compounds. The true share with any hit is near 11%.
VACV Venus inh = vaccinia inhibition (Venus reporter); Vaccinia virus Venus reporter expression, fluorescence; Potency, µM (highest dose often 36.5 µM), without a hit: top-dose activity change, negative = inhibition, hits mostly inhibitors; hit rate 0.46% among 330,000; calls by dose curve; tested in A549 cells; note: % is set by controls: 0 for no effect and ±100 for the full control effect; nearly all actives have a fitted effect of over 30% in size
Pf growth 48h = inhibits P. falciparum growth in the first generation, 48 h | Potency, µM (series often up to 28.7 µM), for inactives: at the top dose activity change, negative = inhibition, usual class: inhibitors | P. falciparum luciferase growth in erythrocytes, 48 h | hit rate 5.9% among 310,000 | AID 504832; note: % is set by controls: 0 for no effect and ±100 for the full control effect
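Erythrocytes infected with P. falciparum carrying an integrated firefly luciferase reporter (2% hematocrit, 0.1% parasitemia final) were exposed to compounds in RPMI 1640 with 0.5% Albumax at 37 C, 5% CO2. Growth inhibition was scored as reduced luminescence.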
Pf growth 96h = inhibits malaria parasite growth, 96 h; P. falciparum luciferase reporter growth, 96 h; Potency, µM (highest dose often 28.7 µM), inactives show at the top dose activity change, negative = inhibition, hits mostly inhibitors; hit rate 6.9% among 320,000; note: % is set by controls: 0 for no effect and ±100 for the full control effect
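Luminescence readout: decreased luciferase signal marks inhibited growth of reporter-expressing P. falciparum in infected red cells (2% hematocrit, 0.05% parasitemia final), exposed to compound two generations (96 h, 37 C, 5% CO2).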
VACV mCherry inh = vaccinia inhibition (mCherry reporter); Vaccinia virus mCherry reporter infection, fluorescence; Potency, µM (top dose mostly 36.5 µM), for the others: top-dose activity change, negative = inhibition, most hits filed as inhibitors; hit rate 0.63% among 310,000; AID 720579; calls by dose curve; tested in A549 cells; note: % is set by controls: 0 for no effect and ±100 for the full control effect; nearly all actives have a fitted effect of over 35% in size
HCV inhibitor = inhibitors of hepatitis C virus infection; hit rate 3.4% among 340,000; Potency, µM (top dose mostly 41.8 µM), for inactives: at the top dose activity change, negative = inhibition, hits mostly inhibitors; Huh7.5.1 HCVcc-Cre infection, luciferase reporter, 44 h; AID 651820; note: % is set by controls: 0 for no effect and ±100 for the full control effect
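Cells (1,000/well) were plated 4 h before compound, then infected with HCVcc-Cre virus (~0.5 moi). After 44 h further culture, infection was read as luciferase luminescence following a 15 min substrate incubation at room temperature.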
NS1 inh = inhibitors of influenza NS1 protein function; Potency, µM (titrated, usually from 46.1 µM), without a hit: at the highest dose activity, positive = more growth; hit rate 0.4% among 270,000; AID 2326; calls by dose curve; note: actives are rising curves; nearly all actives have a fitted effect of over 50% in size
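S. cerevisiae expressing influenza A NS1, grown in glucose, washed, then diluted 1:100 into pH 6.0 -URA galactose medium with 23 nl compound. Growth recovery read as OD600; NS1-free strain serves as control.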
* marks the source's active call; other numbers are inactive results; ! = not confirmed by another sample; [ ] = another dose, or the depositor's remark. Unless noted, calls come from the whole dose curve; as a rule, active = well fitted inhibition curve with a large enough effect; inconclusive = small, poorly fitted or top-dose-only effect, or another doubt; inactive = no such curve, though single readings can be large or run the other way. Potency is the fitted concentration of half-maximal effect.

For COc1ccc(-c2nn3c(-c4ccc(C)cc4)nnc3c3ccccc23)cc1 the results were VACV Venus inh -2% and VACV mCherry inh -8%.
For CCOC(=O)Cc1cc(=O)n2[nH]c(C)c(-c3ccc(Cl)cc3)c2n1 the results were VACV Venus inh -30%, Pf growth 48h inconclusive, Pf growth 96h inconclusive, VACV mCherry inh -14%, HCV inhibitor inconclusive and NS1 inh 19%.
`Cc1cc(C(=O)C(C)OC(=O)c2ccc(NC(=O)CC#N)cc2)c(C)n1-c1ccc(OC(F)F)cc1` (stereo not drawn) gave VACV Venus inh inconclusive, Pf growth 48h 5.9µM*, Pf growth 96h inconclusive, VACV mCherry inh -10% and HCV inhibitor inconclusive.
O=C(CSc1nc2ccsc2c(=O)n1Cc1ccc(C(=O)O)cc1)NCc1ccco1 was read as VACV Venus inh -7%, Pf growth 48h -10%, Pf growth 96h -13%, VACV mCherry inh -12%, HCV inhibitor 21% and NS1 inh inconclusive.
`CCN(CC(=O)NCc1ccc(Cl)cc1)C(=O)CCOc1ccccc1C` gave VACV Venus inh -26%, Pf growth 48h -14%, Pf growth 96h -7%, VACV mCherry inh inconclusive and HCV inhibitor inconclusive.
`CCOCCCNS(=O)(=O)c1ccccc1` gave Pf growth 96h -28%, HCV inhibitor -1% and NS1 inh -7%.
Screening COc1ccccc1CC(=O)N1CCOCC1 returned Pf growth 48h -1%, Pf growth 96h -27%, HCV inhibitor 17% and NS1 inh 18%.
O=C(CCN1C(=O)/C(=C/c2ccccc2)SC1=S)NCCc1ccc(O)cc1 was read as Pf growth 48h -2%, Pf growth 96h 12µM*, HCV inhibitor inconclusive and NS1 inh 1%.
For CC(NC(=O)COC(=O)c1cn(-c2ccccc2)nc1-c1cccs1)c1ccccc1 (stereo not drawn) the results were Pf growth 96h 3.3µM*, HCV inhibitor 2% and NS1 inh 17%.
For Clc1ncnc2scc(C3COc4ccccc4O3)c12 (stereo not drawn) the results were Pf growth 48h 2.9µM*, Pf growth 96h 2.6µM*, HCV inhibitor inconclusive and NS1 inh -50%.
For CN(C)S(=O)(=O)c1ccc2[nH]cc(/C=C/c3nc4ccccc4c(=O)n3-c3ccccc3)c2c1 the results were VACV Venus inh inconclusive, Pf growth 48h 9.3µM*, Pf growth 96h inconclusive, VACV mCherry inh -15%, HCV inhibitor inconclusive and NS1 inh 3%.
COc1ccc(/C=N/NC(=S)Nc2cccc(C(=O)O)c2)cc1OC was read as VACV Venus inh -11%, Pf growth 48h 61%, Pf growth 96h inconclusive, VACV mCherry inh inactive, HCV inhibitor 12% and NS1 inh 13%.
`O=C(CCCN1C(=O)/C(=C/c2ccccc2)SC1=S)NCCCn1ccnc1` gave Pf growth 48h inconclusive, Pf growth 96h 9.3µM*, HCV inhibitor -17% and NS1 inh 8%.
`COc1cccc(C2C(C#N)=C(N)OC3=C2C(=O)CC(c2ccco2)C3)c1OCc1ccc(F)cc1` (stereo not drawn) gave VACV Venus inh -11%, Pf growth 48h 6.6µM*, Pf growth 96h 65%, VACV mCherry inh -28%, HCV inhibitor inconclusive and NS1 inh -24%.
`CCN(CC)CC#CCC(O)(c1ccccc1)c1ccccc1` gave VACV Venus inh -15%, Pf growth 48h inconclusive, Pf growth 96h 19%, VACV mCherry inh -2%, HCV inhibitor inconclusive and NS1 inh -2%.
Screening O=C(O)c1cccc(NC(=O)c2ccc3c(c2)C(=O)N(c2cccc([N+](=O)[O-])c2)C3=O)c1 returned Pf growth 48h 38%, Pf growth 96h 5.9µM*, HCV inhibitor 15% and NS1 inh -1%.
For C=CCSC1=NC(N)=C(C#N)C2(CCCCC2)C1C(N)=O (stereo not drawn) the results were Pf growth 48h 2%, Pf growth 96h 25%, HCV inhibitor 11% and NS1 inh -4%.
For Cc1c(C#N)c2ccccc2n1CC(=O)N1CCCc2ccccc21 the results were VACV Venus inh inconclusive, Pf growth 48h 3.3µM*, Pf growth 96h 36%, HCV inhibitor 13% and NS1 inh -3%.
Screening COc1cccc(C(=O)Nc2nc(-c3ccc(S(=O)(=O)N4CCOCC4)cc3)cs2)c1 returned VACV Venus inh -26%, Pf growth 48h 12µM*, Pf growth 96h 2%, VACV mCherry inh -25%, HCV inhibitor 10µM*! and NS1 inh -2%.
Screening C(=N\Nc1nc2ccccc2[nH]1)/c1cccc2cccnc12 returned Pf growth 48h 1.7µM*, Pf growth 96h 1.7µM*, HCV inhibitor 4µM* and NS1 inh -53%.
Screening CC(C)c1ccc(N2C(=O)CC(Sc3ncccn3)C2=O)cc1 (stereo not drawn) returned Pf growth 48h 3%, Pf growth 96h 2.1µM*, HCV inhibitor 14% and NS1 inh -2%.
Screening CC(C)NC(=O)c1ccccc1S(=O)(=O)c1ccccc1C#N returned VACV Venus inh -17%, Pf growth 48h 35%, Pf growth 96h 2%, HCV inhibitor -5% and NS1 inh 1%.
Cc1ccccc1NC(=O)COc1ccc(Br)cc1CNCCCO was read as Pf growth 48h inconclusive, Pf growth 96h 1.9µM*, HCV inhibitor 6% and NS1 inh 2%.
CCCCN(C)C(=O)Cn1c(=O)oc2cc(S(=O)(=O)N3CC(C)CC(C)C3)ccc21 (stereo not drawn) was read as Pf growth 48h inconclusive, Pf growth 96h 13µM*, HCV inhibitor -9% and NS1 inh 4%.
Screening O=C(N/C(=C/c1ccco1)C(=O)N1CCOCC1)c1cccs1 returned VACV Venus inh -5%, Pf growth 48h 2%, Pf growth 96h 24%, VACV mCherry inh inactive, HCV inhibitor 14% and NS1 inh 4%.
